Measurements as given in PubChem BioAssay (EPA / NIEHS).
Results filed as inconclusive are left out. Activity calls are given as the source filed them. The calls were made as follows: active = hit-call score of the fitted dose curve at least 0.9, where 1 is the maximum; inconclusive = response in the unintended direction; inactive = score below 0.9.

target: guinea pig Opioid, Kappa 1 Receptor (OpiateK), OPRK1 (gene 100135587) (UniProt P41144); test: NVS_GPCR_gOpiateK: NovaScreen (NVS) G Protein-Coupled Receptor Assay for guinea pig Opioid, Kappa 1 Receptor (OpiateK) (AID 2283252);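 also: radioligand displacement from kappa opioid receptor in guinea pig cerebellar membranes; active means reduced radioligand binding relative to DMSO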
Sequence (P41144 whole entry, looked up): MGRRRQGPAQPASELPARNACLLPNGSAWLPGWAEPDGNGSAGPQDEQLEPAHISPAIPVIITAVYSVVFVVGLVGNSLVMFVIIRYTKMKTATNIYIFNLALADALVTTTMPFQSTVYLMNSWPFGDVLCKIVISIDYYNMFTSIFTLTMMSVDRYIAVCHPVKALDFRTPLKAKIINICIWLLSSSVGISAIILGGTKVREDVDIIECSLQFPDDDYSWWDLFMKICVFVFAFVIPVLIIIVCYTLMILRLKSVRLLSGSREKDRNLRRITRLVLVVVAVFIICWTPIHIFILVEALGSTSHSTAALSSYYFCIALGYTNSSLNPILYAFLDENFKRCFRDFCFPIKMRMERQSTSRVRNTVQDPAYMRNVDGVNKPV
Procedure, shortened: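 Guinea pig cerebellar membranes, radioligand displacement with filter-based scintillation counting, 2 h after dosing. Primary screen single concentration 25 uM in duplicate; actives retested in concentration series; loss of binding fitted versus DMSO.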

Structure (SMILES) | AC50 | outcome
c1ccc(C(O[C@@H]2CCCN(CCc3ccc4c(c3)OCO4)C2)c2ccccc2)cc1 | 3.06 µM (active) | 
COc1cc(C(C)C)c2c(c1)S(=O)(=O)N(COc1cc(=O)n3cccc(OCCN4CCCCC4)c3n1)C2=O | 5.55 µM (active) | 
CCN(CC)C(=S)SSC(=S)N(CC)CC |  | inactive
CCn1nc(C)c2c1C(=O)NCC(c1ccc(O)cc1)=N2 |  | inactive
CCCOc1ccc(S(=O)(=O)N2CCN(CC)CC2)cc1-c1nc2c(CC)n(Cc3ccccn3)nc2c(=O)[nH]1 |  | inactive
Cc1nccn1-c1ccc(Sc2cccc(C3(C(N)=O)CCOCC3)c2)cc1 | 2.06 µM (active) | 
O=S(=O)(O)c1ccc(N=Nc2c(O)ccc3cc(S(=O)(=O)O)ccc23)cc1 |  | inactive

target: human Serotonin, 5-Hydroxytryptamine Receptor 6 (5HT6), HTR6 (gene 3362) (UniProt P50406); test: NVS_GPCR_h5HT6: NovaScreen (NVS) G Protein-Coupled Receptor Assay for human Serotonin, 5-Hydroxytryptamine Receptor 6 (5HT6) (AID 2283253)
Sequence (P50406 whole entry, looked up): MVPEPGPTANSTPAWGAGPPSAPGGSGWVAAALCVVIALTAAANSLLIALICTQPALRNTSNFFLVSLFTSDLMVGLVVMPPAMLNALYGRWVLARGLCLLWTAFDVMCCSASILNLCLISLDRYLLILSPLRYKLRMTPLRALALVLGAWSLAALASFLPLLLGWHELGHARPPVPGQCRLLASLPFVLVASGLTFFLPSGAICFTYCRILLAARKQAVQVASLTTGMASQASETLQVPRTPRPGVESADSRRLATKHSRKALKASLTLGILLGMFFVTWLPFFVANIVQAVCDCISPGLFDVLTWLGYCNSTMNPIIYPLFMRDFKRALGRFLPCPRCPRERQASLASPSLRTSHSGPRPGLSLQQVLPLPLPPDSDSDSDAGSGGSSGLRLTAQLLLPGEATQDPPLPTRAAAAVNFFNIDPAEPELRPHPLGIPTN
Procedure, shortened: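 Radioligand binding to 5HT6 in HEK293-derived membranes, cell-free, 1 h after dosing; bound ligand measured by filter-based scintillation counting. Primary screen in duplicate at 25 uM; actives retested in concentration series.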

Structure (SMILES) | AC50 | outcome
C=CCc1cc(S(=O)(=O)c2ccc(O)c(CC=C)c2)ccc1O | 0.0408 µM (active) | 
c1ccc(C(O[C@@H]2CCCN(CCc3ccc4c(c3)OCO4)C2)c2ccccc2)cc1 | 25 µM (active) | 
COc1cc(C(C)C)c2c(c1)S(=O)(=O)N(COc1cc(=O)n3cccc(OCCN4CCCCC4)c3n1)C2=O | 2.55 µM (active) | 
COCc1nnc(-c2ccc[n+]([O-])c2)n1-c1c(Cl)c(Cl)cc2[nH]c(=O)c(=O)[nH]c12 |  | inactive
CCN(CC)C(=S)SSC(=S)N(CC)CC | 8.33 µM (active) | 
CCCCCCCCCC |  | inactive
CC(C)C(=O)Nc1ccc([N+](=O)[O-])c(C(F)(F)F)c1 | 4.5 µM (active) | 
CCn1nc(C)c2c1C(=O)NCC(c1ccc(O)cc1)=N2 |  | inactive
c1ccc2cc3ccccc3cc2c1 |  | inactive
CCCCCCCCN(C)C |  | inactive

target: human Adenosine A1 Receptor (AdoRA1), ADORA1 (gene 134) (UniProt P30542); test: NVS_GPCR_hAdoRA1: NovaScreen (NVS) G Protein-Coupled Receptor Assay for human Adenosine A1 Receptor (AdoRA1) (AID 2283254)
Sequence (P30542 whole entry, looked up): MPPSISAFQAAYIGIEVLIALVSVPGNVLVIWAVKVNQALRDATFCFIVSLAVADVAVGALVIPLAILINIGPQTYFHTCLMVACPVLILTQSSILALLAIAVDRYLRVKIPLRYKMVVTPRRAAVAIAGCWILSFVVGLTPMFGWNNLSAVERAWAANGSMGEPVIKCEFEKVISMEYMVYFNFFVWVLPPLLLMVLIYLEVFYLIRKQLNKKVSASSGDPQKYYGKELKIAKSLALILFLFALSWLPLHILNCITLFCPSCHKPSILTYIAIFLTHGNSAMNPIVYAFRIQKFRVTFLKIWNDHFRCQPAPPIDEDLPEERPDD
Procedure, shortened: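 Each chemical is first tested twice at 25 uM, actives later in dilution series, against a radioligand bound to human cortex membranes; after 1 h, filter-retained counts are compared with DMSO controls, lower signal indicating displacement.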

Structure (SMILES) | AC50 | outcome
C=CCc1cc(S(=O)(=O)c2ccc(O)c(CC=C)c2)ccc1O | 3.19 µM (active) | 
c1ccc(C(O[C@@H]2CCCN(CCc3ccc4c(c3)OCO4)C2)c2ccccc2)cc1 | 20.7 µM (active) | 
COCc1nnc(-c2ccc[n+]([O-])c2)n1-c1c(Cl)c(Cl)cc2[nH]c(=O)c(=O)[nH]c12 | 32.2 µM (active) | 
CCCCCCCCCC |  | inactive
CC(C)C(=O)Nc1ccc([N+](=O)[O-])c(C(F)(F)F)c1 |  | inactive
CCn1nc(C)c2c1C(=O)NCC(c1ccc(O)cc1)=N2 |  | inactive
CCCOc1ccc(S(=O)(=O)N2CCN(CC)CC2)cc1-c1nc2c(CC)n(Cc3ccccn3)nc2c(=O)[nH]1 | 6.54 µM (active) | 
NC(=O)N1c2ccccc2C=Cc2ccccc21 | 7.33 µM (active) | 
Cc1nccn1-c1ccc(Sc2cccc(C3(C(N)=O)CCOCC3)c2)cc1 |  | inactive
O=S(=O)(O)c1ccc(N=Nc2c(O)ccc3cc(S(=O)(=O)O)ccc23)cc1 |  | inactive

target: human Serotonin, 5-Hydroxytryptamine Receptor 7 (5HT7), HTR7 (gene 3363) (UniProt P34969); test: NVS_GPCR_h5HT7: NovaScreen (NVS) G Protein-Coupled Receptor Assay for human Serotonin, 5-Hydroxytryptamine Receptor 7 (5HT7) (AID 2283255);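 also: hits reduce specific radioligand binding relative to DMSO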
Sequence (P34969 whole entry, looked up): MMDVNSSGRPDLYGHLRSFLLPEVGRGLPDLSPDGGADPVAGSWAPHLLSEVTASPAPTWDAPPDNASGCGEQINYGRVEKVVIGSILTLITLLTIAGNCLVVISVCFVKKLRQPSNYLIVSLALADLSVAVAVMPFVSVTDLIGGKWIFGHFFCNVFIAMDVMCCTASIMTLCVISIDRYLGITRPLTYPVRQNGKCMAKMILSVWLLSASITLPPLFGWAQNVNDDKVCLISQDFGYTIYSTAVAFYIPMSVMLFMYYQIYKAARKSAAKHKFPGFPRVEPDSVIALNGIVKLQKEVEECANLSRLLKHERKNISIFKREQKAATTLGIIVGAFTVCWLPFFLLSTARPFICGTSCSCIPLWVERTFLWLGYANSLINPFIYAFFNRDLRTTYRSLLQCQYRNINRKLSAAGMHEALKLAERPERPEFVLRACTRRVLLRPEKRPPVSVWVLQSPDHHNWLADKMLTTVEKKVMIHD
Procedure, shortened: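 Radioligand displacement on membranes from CHO cells expressing human 5HT7, 1 h incubation, filter-based scintillation counting. Primary screen used a single 25 uM concentration in duplicate; actives were followed up in concentration series.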

Structure (SMILES) | AC50 | outcome
C=CCc1cc(S(=O)(=O)c2ccc(O)c(CC=C)c2)ccc1O | 9.39 µM (active) | 
c1ccc(C(O[C@@H]2CCCN(CCc3ccc4c(c3)OCO4)C2)c2ccccc2)cc1 | 0.99 µM (active) | 
CCN(CC)C(=S)SSC(=S)N(CC)CC | 13.5 µM (active) | 
CCCCCCCCCC |  | inactive
CCn1nc(C)c2c1C(=O)NCC(c1ccc(O)cc1)=N2 | 25 µM (active) | 
CCCCCCCCN(C)C | 6.63 µM (active) | 
CCCCCCCCCCCCCCCCOS(=O)(=O)O | 15.6 µM (active) | 
O=S(=O)(O)c1ccc(N=Nc2c(O)ccc3cc(S(=O)(=O)O)ccc23)cc1 |  | inactive

target: human Adenosine A2a Receptor (AdoRA2a), ADORA2A (gene 135) (UniProt P29274); test: NVS_GPCR_hAdoRA2a: NovaScreen (NVS) G Protein-Coupled Receptor Assay for human Adenosine A2a Receptor (AdoRA2a) (AID 2283256)
Sequence (P29274 whole entry, looked up): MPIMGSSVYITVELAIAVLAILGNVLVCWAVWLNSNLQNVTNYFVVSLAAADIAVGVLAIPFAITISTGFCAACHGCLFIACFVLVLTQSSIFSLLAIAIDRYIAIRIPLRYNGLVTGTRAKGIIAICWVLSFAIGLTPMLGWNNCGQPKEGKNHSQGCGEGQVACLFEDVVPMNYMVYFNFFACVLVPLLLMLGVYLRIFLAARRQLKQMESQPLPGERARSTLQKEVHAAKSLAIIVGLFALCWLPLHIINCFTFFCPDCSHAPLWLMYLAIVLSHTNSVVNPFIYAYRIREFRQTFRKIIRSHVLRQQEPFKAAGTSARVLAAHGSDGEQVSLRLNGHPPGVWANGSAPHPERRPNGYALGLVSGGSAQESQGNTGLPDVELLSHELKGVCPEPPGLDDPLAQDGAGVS
Experimental: (§1) NVS_GPCR_hAdoRA2a is a biochemical, single-readout assay that uses extracted gene-proteins from HEK293 in a cell-free assay. Measurements were taken 1.5 hours after chemical dosing in a 96-well plate.NVS_GPCR_hAdoRA2a is one of one assay component(s) measured or calculated from the NVS_GPCR_hAdoRA2a assay. It is designed to make measurements of radioligand binding, a form of binding reporter, as detected with scintillation counting signals by Filter-based radiodetection technology.Data from the assay component NVS_GPCR_hAdoRA2a was analyzed into 1 assay endpoint. This assay endpoint, NVS_GPCR_hAdoRA2a, was analyzed in the positive analysis fitting direction relative to DMSO as the negative control and baseline of activity. Using a type of binding reporter, loss-of-signal activity can be used to understand changes in the binding as they relate to the gene ADORA2A. Furthermore, this assay endpoint can be referred to as a primary readout, because the performed assay has only produced 1 assay endpoint. To generalize the intended target to other relatable targets, this assay endpoint is annotated to the gpcr intended target family, where the subfamily is rhodopsin-like receptor.
(§2) Binding assays used specific radioligands (tritiated, iodinated) with non-radioactive competitive displacement ligands in agonist or antagonist protocols (as indicated) and various reference compounds and inhibitors to titrate specific binding to receptors and transporters. Most enzyme assays (CYPs, kinases, phosphatases, proteases, HDACs) used recombinant protein and specific substrates (fluorescence mostly, some colorimetric and radioactive) and inhibitors, followed by a biochemical separation of substrate and product. All assays for the biochemical HTS were initially run in duplicate at a single concentration (10 uM for CYP450 assays and 25 uM for all others). […] Each assay was run with positive and negative controls, and concurrent controls on every plate. The follow-up (secondary) screen tested active chemical-pairs in concentration series, as well as a few additional assays not tested in the primary screen, some selected negative inactives, and several cases re-run in the concentration series for confirmatory purposes.

Structure (SMILES) | AC50 | outcome
C=CCc1cc(S(=O)(=O)c2ccc(O)c(CC=C)c2)ccc1O | 15.6 µM (active) | 
COCc1nnc(-c2ccc[n+]([O-])c2)n1-c1c(Cl)c(Cl)cc2[nH]c(=O)c(=O)[nH]c12 |  | inactive
OCc1c[nH]c2ccccc12 |  | inactive
CCCCCCCCCC |  | inactive
CCn1nc(C)c2c1C(=O)NCC(c1ccc(O)cc1)=N2 | 10.2 µM (active) | 
CCc1ccc(O)c(C(C)(C)C)c1 |  | inactive
Cc1nccn1-c1ccc(Sc2cccc(C3(C(N)=O)CCOCC3)c2)cc1 | 4.51 µM (active) | 
O=S(=O)(O)c1ccc(N=Nc2c(O)ccc3cc(S(=O)(=O)O)ccc23)cc1 | 35 µM (active) | 

target: human Adrenergic, Alpha 2A Receptor (Adra2A), ADRA2A (gene 150) (UniProt P08913); test: NVS_GPCR_hAdra2A: NovaScreen (NVS) G Protein-Coupled Receptor Assay for human Adrenergic, Alpha 2A Receptor (Adra2A) (AID 2283257)
Sequence (P08913 whole entry, looked up): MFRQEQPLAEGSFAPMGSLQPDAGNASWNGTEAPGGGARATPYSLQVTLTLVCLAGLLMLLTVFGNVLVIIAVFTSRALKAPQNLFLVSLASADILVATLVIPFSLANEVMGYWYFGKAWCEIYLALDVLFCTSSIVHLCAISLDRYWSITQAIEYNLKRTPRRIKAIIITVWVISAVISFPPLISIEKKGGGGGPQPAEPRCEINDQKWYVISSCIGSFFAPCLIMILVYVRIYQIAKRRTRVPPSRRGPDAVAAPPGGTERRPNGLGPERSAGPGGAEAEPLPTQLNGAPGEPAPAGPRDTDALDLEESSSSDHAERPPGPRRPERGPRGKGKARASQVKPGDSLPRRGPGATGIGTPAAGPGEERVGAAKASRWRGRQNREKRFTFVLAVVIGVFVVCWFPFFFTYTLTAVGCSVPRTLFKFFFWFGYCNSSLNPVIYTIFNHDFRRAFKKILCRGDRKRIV
Experimental: as §1, with “NVS_GPCR_hAdra2A” for “NVS_GPCR_hAdoRA2a”, “HT29” for “HEK293”, “1 hour” for “1.5 hours”, “48-well plate.NVS_GPCR_hAdra2A” for “96-well plate.NVS_GPCR_hAdoRA2a”, “NVS_GPCR_hAdra2A,” for “NVS_GPCR_hAdoRA2a,”, “ADRA2A.” for “ADORA2A.”
as §2

Structure (SMILES) | AC50 | outcome
OC(CCl)CCl | 25 µM (active) | 
Cc1ncc([C@@H](CCCCCCc2ccc3c(n2)NCCC3)CC(=O)O)cn1 | 13.7 µM (active) | 
c1ccc(C(O[C@@H]2CCCN(CCc3ccc4c(c3)OCO4)C2)c2ccccc2)cc1 | 18 µM (active) | 
O=C(O)c1ccc2c(c1)nc(C(=O)NC1CCN(C3CC3)CC1)n2Cc1cc(-c2ccc(Cl)s2)on1 | 0.308 µM (active) | 
COc1cc(C(C)C)c2c(c1)S(=O)(=O)N(COc1cc(=O)n3cccc(OCCN4CCCCC4)c3n1)C2=O | 2.83 µM (active) | 
NNC(=O)c1ccncc1 |  | inactive
CCn1nc(C)c2c1C(=O)NCC(c1ccc(O)cc1)=N2 |  | inactive
O=C(NO)C1(NS(=O)(=O)c2ccc(Oc3ccc(F)cc3)cc2)CCOCC1 | 25 µM (active) | 
O=S(=O)(O)c1ccc(N=Nc2c(O)ccc3cc(S(=O)(=O)O)ccc23)cc1 |  | inactive
